This note sets out measurements from PubChem BioAssay (NCATS).

Structures are written as SMILES. “And” between values parts separate entries of the source, which are not always exact repeats. Equal values may be shown once. Inconclusive results are not listed. Values without a mark were called inactive. The source made the active and inactive calls. Unless noted, the call rests on the fitted dose curve; in most records, active means well fitted curve in the direction sought with a large enough effect; inconclusive means small, poorly fitted or top-dose-only effect, or another doubt; inactive means no such curve, though single readings can be large; an effect the other way counts as inactive or inconclusive.

Experiment [1] in a line: Cell Viability - LYMP2-009 (AID 968).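 Further: cells exposed to compound for 24 h at 37 °C; nearly all actives have a fitted effect of over 55% in size.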 Further: potency means the concentration at half of the fitted maximal effect.
Experiment [2] concerns the target Androgen receptor (Homo sapiens) (UniProt P10275). Put plainly: qHTS assay for small molecule agonists of androgen receptor signaling (AID 588515; active means well fitted curve in the direction sought with a large enough effect in the signal ratio, with a control signal flat; the % refers to the signal ratio; further: on the % scale 0 is the no-effect control and ±100 the full control effect). The following applies: AR-UAS-bla HEK293, beta-lactamase ratio, agonist 16 h; hits give high values. An outline of the steps: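 Stimulation of an AR-responsive β-lactamase reporter in GripTite HEK293 cells was measured after 16 h compound exposure at 37 °C, via CCF4 fluorescence after 2 h RT. EC50 from Hill fits, normalized to R1881 at 30 nM.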

For experiment [3] the target is unchanged. Put plainly: qHTS assay for small molecule antagonists of androgen receptor signaling (AID 588516; active means well fitted curve in the direction sought with a large enough effect in the signal ratio, with a control signal flat, not every such curve was filed as active; the % refers to the signal ratio; further: on the % scale 0 is the no-effect control and ±100 the full control effect). In a few lines: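 AR-UAS-bla GripTite HEK 293 cells (2000/well) treated with compound titrations plus 10 nM R1881 for 16 h at 37C. Beta-lactamase read by CCF4 FRET (460/530 nm); IC50 from Hill fits, normalized to R1881 and DMSO control wells.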
In experiment [4] the target is Nuclear receptor ROR-gamma (Homo sapiens) (UniProt P51449). Put plainly: qHTS assay for small molecule antagonists of the retinoid-related orphan receptor gamma (ROR-gamma) signaling pathway (AID 651802). Further: nearly all actives have a fitted effect of over 60% in size. Further: potency means the concentration at half of the fitted maximal effect. An outline of the steps:
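Doxycycline-induced reporter activity in engineered CHO cells (TET-inducible ROR, RORE-LUC) was measured by luminescence after 16hr compound exposure at 37C.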
(qHTS replaces the single test concentration by a dilution series.)

Experiment [5] is described as follows: qHTS profiling for inhibitors of Plasmodium falciparum proliferation (AID 504749). Further: potency means the concentration at half of the fitted maximal effect.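 On activity, negative = inhibition: 0% = DMSO vehicle and full inhibition = artemisinin control.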 On all read-outs here: nearly all actives have a fitted effect of over 60% in size. The following applies: P. falciparum in erythrocytes, SYBR Green DNA, 72 h; for activity, negative = inhibition: at 28.7 µM (top of the series). In a few lines: (§1)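 Fluorescence of SYBR Green-bound parasite DNA, read at 485/535 nm, served as the growth measure. Infected erythrocytes were cultured with compound 72 h; artemisinin (0.29 uM) and DMSO wells defined the normalization range.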

A further experiment has as its system AA1029. The description is as above. The following applies: P. falciparum in erythrocytes, SYBR Green DNA, 72 h; series mostly up to 28.7 µM. In a few lines:
as §1

The next experiment concerns AS120. The experiment is described as above. The following applies: P. falciparum in erythrocytes, SYBR Green DNA, 72 h; series mostly up to 28.7 µM. An outline of the steps:
as §1

In another experiment the test system is ATS189. Described as above. The following applies: P. falciparum in erythrocytes, SYBR Green DNA, 72 h; series mostly up to 28.7 µM. An outline of the steps:
as §1

A further experiment has as its system ATS95. The description is as above. The following applies: P. falciparum in erythrocytes, SYBR Green DNA, 72 h; series mostly up to 28.7 µM. An outline of the steps:
as §1

The test system of the next experiment is CP238. The experiment is described as above. The following applies: P. falciparum in erythrocytes, SYBR Green DNA, 72 h; series mostly up to 28.7 µM. An outline of the steps: as §1
The test system of the next experiment is CP247. The experiment is described as above. The following applies: P. falciparum in erythrocytes, SYBR Green DNA, 72 h; series mostly up to 28.7 µM. In a few lines:
as §1

Another experiment relates to CP265. The experiment is described as above. The following applies: P. falciparum in erythrocytes, SYBR Green DNA, 72 h; series mostly up to 28.7 µM. An outline of the steps: as §1
The next experiment deals with CP286. Described as above. The following applies: P. falciparum in erythrocytes, SYBR Green DNA, 72 h; series mostly up to 28.7 µM. In a few lines:
as §1

The next experiment has as its system CP335. The description is as above. The following applies: P. falciparum in erythrocytes, SYBR Green DNA, 72 h; series mostly up to 28.7 µM. An outline of the steps:
as §1

The test system of a further experiment is FAB9. Described as above. The following applies: P. falciparum in erythrocytes, SYBR Green DNA, 72 h; series mostly up to 28.7 µM. In a few lines: as §1
The subject of a further experiment is HB3. Described as above. The following applies: P. falciparum in erythrocytes, SYBR Green DNA, 72 h; series mostly up to 28.7 µM. In a few lines:
as §1

The test system of the next experiment is PAD. The description is as above. The following applies: P. falciparum in erythrocytes, SYBR Green DNA, 72 h; series mostly up to 28.7 µM. In a few lines:
as §1

The subject of the next experiment is PC49. The experiment is described as above. The following applies: P. falciparum in erythrocytes, SYBR Green DNA, 72 h; series mostly up to 28.7 µM. In a few lines: as §1
The subject of another experiment is TAB113. The description is as above. The following applies: P. falciparum in erythrocytes, SYBR Green DNA, 72 h; series mostly up to 28.7 µM. An outline of the steps:
as §1

The test system of the next experiment is W2. The description is as above. The following applies: P. falciparum in erythrocytes, SYBR Green DNA, 72 h; series mostly up to 28.7 µM. In a few lines:
as §1

Chain of Androgen receptor (Homo sapiens) (P10275 whole entry, looked up): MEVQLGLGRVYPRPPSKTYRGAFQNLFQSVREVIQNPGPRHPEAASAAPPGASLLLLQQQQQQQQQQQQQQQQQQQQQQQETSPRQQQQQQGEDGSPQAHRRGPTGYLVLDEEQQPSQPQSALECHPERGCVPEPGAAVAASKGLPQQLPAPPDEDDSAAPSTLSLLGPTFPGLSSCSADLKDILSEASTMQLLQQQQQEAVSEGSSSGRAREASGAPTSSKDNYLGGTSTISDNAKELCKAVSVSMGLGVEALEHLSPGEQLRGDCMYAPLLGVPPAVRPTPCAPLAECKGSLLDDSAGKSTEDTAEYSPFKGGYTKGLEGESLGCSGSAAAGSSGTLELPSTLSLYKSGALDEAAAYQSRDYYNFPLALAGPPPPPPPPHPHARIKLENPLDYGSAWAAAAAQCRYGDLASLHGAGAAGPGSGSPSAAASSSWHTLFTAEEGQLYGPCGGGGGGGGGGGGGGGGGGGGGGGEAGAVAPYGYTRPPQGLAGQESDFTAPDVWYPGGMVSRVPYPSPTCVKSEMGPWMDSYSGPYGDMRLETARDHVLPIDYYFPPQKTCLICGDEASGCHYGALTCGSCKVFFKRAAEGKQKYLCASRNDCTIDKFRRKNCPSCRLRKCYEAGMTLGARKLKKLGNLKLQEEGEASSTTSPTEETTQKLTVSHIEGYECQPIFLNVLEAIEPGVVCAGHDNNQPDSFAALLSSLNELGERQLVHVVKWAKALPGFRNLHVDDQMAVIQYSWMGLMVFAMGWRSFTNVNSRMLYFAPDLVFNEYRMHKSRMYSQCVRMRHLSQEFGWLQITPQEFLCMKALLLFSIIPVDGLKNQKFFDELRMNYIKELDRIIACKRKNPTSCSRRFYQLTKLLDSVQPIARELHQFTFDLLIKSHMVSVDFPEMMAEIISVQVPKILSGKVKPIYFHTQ
Chain of Nuclear receptor ROR-gamma (Homo sapiens) (P51449 whole entry, looked up): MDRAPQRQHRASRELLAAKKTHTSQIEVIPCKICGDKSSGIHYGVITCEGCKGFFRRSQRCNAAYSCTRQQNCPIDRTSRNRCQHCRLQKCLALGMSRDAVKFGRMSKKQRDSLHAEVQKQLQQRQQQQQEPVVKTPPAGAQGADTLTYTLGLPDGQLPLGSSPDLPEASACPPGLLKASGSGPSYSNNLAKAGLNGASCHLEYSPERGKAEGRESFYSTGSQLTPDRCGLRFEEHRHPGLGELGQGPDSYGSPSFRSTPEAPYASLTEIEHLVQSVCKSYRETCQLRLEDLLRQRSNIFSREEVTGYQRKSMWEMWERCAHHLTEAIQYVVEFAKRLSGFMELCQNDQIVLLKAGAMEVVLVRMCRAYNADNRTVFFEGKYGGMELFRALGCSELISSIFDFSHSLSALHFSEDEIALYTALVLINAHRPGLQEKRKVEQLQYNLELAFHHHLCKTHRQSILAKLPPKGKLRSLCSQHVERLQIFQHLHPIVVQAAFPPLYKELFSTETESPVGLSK

In the case of `CN(C)C=O`, the Potency result in experiment [1] is “inactive”.

In the case of `CCO`, the activation in experiment [2] is 30.9%. In addition, in experiment [3], the result was inactive.

Turning to `Cc1ccc([N+](=O)[O-])c(C)c1`, the Potency result in experiment [4] is “inactive”.

`COc1c2ccoc2cc2oc(=O)ccc12`: in experiment [4], the Potency entry was “inactive”.

As to `CO[C@@H]1[C@@H](OC2OC(C)C(OC3CC(C)(O)C(OC(=O)CC(C)C)C(C)O3)C(N(C)C)C2O)[C@@H](CC=O)C[C@@H](C)C(=O)/C=C\C2O[C@H]2C[C@@H](C)OC(=O)C[C@H]1OC(C)=O` (stereo not given in full), the Potency was 11.2 µM (active) in experiment [5] (parasite line A); 10 µM (active) in [5] (parasite line B); 5.01 µM (active) in the experiment with AA1029; 10 µM (active) in the experiment on AS120; 11.2 µM (active) in the experiment with ATS189; 11.2 µM (active) in the experiment with ATS95. Moreover, the Potency in the experiment on CP238 was 10 µM (active); with CP247, 11.2 µM (active); in the experiment with CP265, 11.2 µM (active); with CP286 it was 4.47 µM (active); in the experiment on CP335, 6.75 µM (active); in the experiment on HB3 it was 11.2 µM (active). Besides, the figures for the Potency in the experiment with PAD, with TAB113 and with W2 were 11.2 µM (active), 12.6 µM (active) and 1.69 µM (active), respectively. Further, the Potency result with FAB9 and with PC49 was “inactive” each time.

As to `CCCN(CCC)C(=O)SCC`, in experiment [2], the activation was 12.4% and -3.98%. Besides, in experiment [3], the result was inactive.

In the case of `c1ccc2c(c1)c1cccc3ccc4cccc2c4c31`, in experiment [3], the compound was classed as inactive.

As to `Cc1cccc([N+](=O)[O-])c1C`, the activation in experiment [2] was 2.99% and 5.65%. Besides, the outcome in experiment [3] was inactive.

For the compound `C=Cc1ccccc1Cl`, the activation in experiment [2] is -2.34%. Further, in experiment [3], the result was inactive.

Regarding `CC(C)=CCCC(C)CCO` (stereo not given), the activation in [2] was 11% and 2.32%. Also, the outcome in [3] was inactive.

For `NC1=NC(S)C2N=CN=C2N1` (stereo not given), the Potency in [1] is 15.8 µM (active). Further, the figures for the activity, negative = inhibition in [5] (parasite line A) and in [5] (parasite line B) were 3.76% and -5.29%, respectively. Moreover, the Potency result in the experiment on AA1029, with AS120, in the experiment on ATS189, in the experiment with ATS95, in the experiment with CP238 and in the experiment on CP247 was “inactive” throughout. Also, the Potency entry in the experiment on CP265, in the experiment on CP286, in the experiment with CP335, in the experiment on FAB9, in the experiment with HB3 and with PAD was “inactive” throughout. In addition, the Potency entry with PC49, in the experiment on TAB113 and in the experiment on W2 was “inactive” in each case.

With `CC1(C)CC(N=C=O)CC(C)(CN=C=O)C1` (stereo not given), the Potency result in experiment [1] was “inactive”.

In the case of `COc1ccc2nc(N)sc2c1`, in [2], the activation is 3.27% and 6.72%. Besides, the compound was classed as inactive in [3].

Turning to `CCCCCCCCO`, in experiment [4], the Potency result is “inactive”.

With `c1ccc2c(c1)[nH]c1ccccc12`, the result in [3] was inactive.

As to `C=CC(=O)OCCOCCOCCOCCOC(=O)C=C`, the Potency in experiment [1] was 15.8 µM (active); in [4] it was 11.9 µM (active) and 21.1 µM (active).

Turning to `C/C=C\c1ccc(OC)cc1`, the activity, negative = inhibition was -0.333% in experiment [5] (parasite line A) and -2.16% in experiment [5] (parasite line B). The Potency result in the experiment on AA1029, in the experiment on AS120, in the experiment with ATS189, with ATS95, in the experiment on CP238 and in the experiment with CP247 was “inactive” in each case. The Potency result in the experiment with CP265, in the experiment with CP286, with CP335, with FAB9, in the experiment on HB3 and in the experiment with PAD was “inactive” in each case. Also, the Potency entry with PC49, in the experiment with TAB113 and in the experiment with W2 was “inactive” throughout.

Consider `Cc1ccc(N)c([N+](=O)[O-])c1`, for which the Potency result in [1] was “inactive”.

As for `CN(C)CCCCCCN(C)C`, the Potency result (in experiment [1]; in the experiment on AA1029; with AS120; in the experiment on ATS189; with ATS95; in the experiment on CP238) was “inactive” each time. Further, the Potency result in the experiment on CP247, with CP265, in the experiment on CP286, in the experiment on CP335, with FAB9 and in the experiment on HB3 was “inactive” throughout. The Potency result in the experiment on PAD, with PC49, with TAB113 and with W2 was “inactive” throughout. Further, the results for the activity, negative = inhibition in experiment [5] (parasite line A) and in experiment [5] (parasite line B) were 13.6% and -6.83%, respectively.

With `S=C1NC=NC2N=CNC12` (stereo not given), the activity, negative = inhibition is -17.9% in experiment [5] (parasite line A) and -14.3% in experiment [5] (parasite line B). Moreover, the Potency entry with AA1029, with AS120, in the experiment on ATS189, in the experiment on ATS95, with CP238 and in the experiment on CP247 was “inactive” throughout. The Potency result in the experiment on CP265, with CP286, in the experiment with CP335, with FAB9, in the experiment on HB3 and with PAD was “inactive” in each case. For the same compound, the Potency result with PC49, in the experiment with TAB113 and with W2 was “inactive” throughout.

Consider `CCCCC(CC)CN` (stereo not given), for which the activation in experiment [2] is 5.31% and -4.67%. Also, the compound was called inactive in experiment [3]. In addition, the Potency result in experiment [4] is “inactive”.

Regarding `CCC(C)c1ccccc1O` (stereo not given), the Potency result in experiment [1] was “inactive”.

Turning to `CO/N=C(/C(=O)N[C@@H]1C(=O)N2C(C(=O)O)=CCS[C@H]12)c1csc(N)n1`, the activity, negative = inhibition in experiment [5] (parasite line A) was 1.12%; in experiment [5] (parasite line B), 9.16%. Moreover, the Potency entry in the experiment with AA1029, in the experiment with AS120, in the experiment on ATS189, in the experiment with ATS95, with CP238 and in the experiment with CP247 was “inactive” in each case. In addition, the Potency entry with CP265, in the experiment on CP286, in the experiment on CP335, in the experiment with FAB9, in the experiment with HB3 and in the experiment with PAD was “inactive” in each case. Also, the Potency entry with PC49, with TAB113 and with W2 was “inactive” in each case.

In the case of `CC(=O)OC/C=C(\C)CCC=C(C)C`, in experiment [1], the Potency entry is “inactive”.

As for `Cc1ccccc1C`, the Potency entry in experiment [1] and in experiment [4] was “inactive” throughout.

For the compound `COC(=O)c1ccc(C)cc1`, the Potency result in experiment [1] and in experiment [4] was “inactive” throughout.
